According to PubChem BioAssay (NCATS):
The other results are listed elsewhere or left out. A call without a number means that no potency is given here. Inconclusive results are not listed. The source made the active and inactive calls. Calls follow the shape of the dose curve; as a rule, active = well fitted curve in the direction sought with a large enough effect; inconclusive = small, poorly fitted or top-dose-only effect, or another doubt; inactive = no such curve, though single readings can be large; an effect the other way counts as inactive or inconclusive.

Columns and labels:
[1] = qHTS Assay for Inhibitors of Fructose-1,6-bisphosphate Aldolase from Giardia Lamblia: Giardia lamblia growth inhibition (AID 2785); also: nearly all actives have a fitted effect of over 70% in size
In short: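 Whole-parasite growth test: Giardia WB trophozoites in TYI-S-33 (pH 7.0), 100 per well, incubated 48 h at 37C with compound. ATP content was read by ATPlite luminescence.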

[2] = qHTS Assay for Inhibitors of Fructose-1,6-bisphosphate Aldolase from Giardia Lamblia: Mammalian cellular toxicity (AID 2786);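 also: compound exposure lasted 48 h before reading; nearly all actives have a fitted effect of over 60% in size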
In short: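 Mammalian cytotoxicity surrogate: Chinese hamster ovary cells exposed to compound for 48 h at 37 °C. Cellular ATP then measured with ATPlite reagent, 20 min incubation.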

[3] = qHTS Assay for Inhibitors of Fructose-1,6-bisphosphate Aldolase from Giardia Lamblia: Coupling assay counterscreen confirmation (AID 2795); also: nearly all actives have a fitted effect of over 55% in size
In short: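 Coupling-system counterscreen without aldolase: glyceraldehyde-3-phosphate coupling enzymes preincubated 10 min with compound (up to 57.5 uM final), then substrate and AmpLite Red detection added for 20 min at RT. Fluorescence read at 525/598 nm.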

SMILES | Potency [1] | Potency [2] | outcome [3]
C=C(C)CNC(=S)N/N=C/c1ccccc1OCC(=O)O | inactive | – | –
COCCN(C(=S)Nc1ccccc1OC)C1CCN(C(C)C)CC1 | – | inactive | inactive
